{
  "source": "the supplement of paper PMC11001985",
  "note": "Unmarked numbers belong to inactive results.",
  "data": [
    {"compound": "C#CCNC(=O)CCSSCCC(=O)NCCc1ccc(C=O)c(C=O)c1", "experiment": "lysine labeling ratio R10:1 (500 µM / 50 µM probe), SILAC-ABPP in living cells; higher = lower intrinsic lysine reactivity toward the probe, active = 2 or less", "details": "HeLa; probe concentrations 500 vs 50 µM", "outline": "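Each lysine carries an R value: the filtered median of MS1 peptide ratios of high probe to low probe, with the median then taken over forward and reverse replicates. These came from living SILAC light and heavy HeLa cells in PBS at room temperature labelled with an alkyne-tagged, disulfide-linked lysine probe at 500 µM or 50 µM, in forward and reverse swaps. The lysates were mixed, clicked to biotin-azide, trypsin-digested, captured on neutravidin, released by DTT, alkylated and run by LC-MS/MS on a TIMS-TOF Pro. The highest value allowed is 20.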", "values": [
      {"target": "NOTCH2 (lysine site: K1353) (UniProt Q04721)", "lysine labeling ratio R10:1": 7.44},
      {"target": "SLC39A6 (lysine site: K143) (UniProt Q13433)", "lysine labeling ratio R10:1": 4.18},
      {"target": "ROR2 (lysine site: K285) (UniProt Q01974)", "lysine labeling ratio R10:1": 3.36},
      {"target": "LRP1 (lysine site: K4230) (UniProt Q07954)", "sequence (Q07954 whole entry)": "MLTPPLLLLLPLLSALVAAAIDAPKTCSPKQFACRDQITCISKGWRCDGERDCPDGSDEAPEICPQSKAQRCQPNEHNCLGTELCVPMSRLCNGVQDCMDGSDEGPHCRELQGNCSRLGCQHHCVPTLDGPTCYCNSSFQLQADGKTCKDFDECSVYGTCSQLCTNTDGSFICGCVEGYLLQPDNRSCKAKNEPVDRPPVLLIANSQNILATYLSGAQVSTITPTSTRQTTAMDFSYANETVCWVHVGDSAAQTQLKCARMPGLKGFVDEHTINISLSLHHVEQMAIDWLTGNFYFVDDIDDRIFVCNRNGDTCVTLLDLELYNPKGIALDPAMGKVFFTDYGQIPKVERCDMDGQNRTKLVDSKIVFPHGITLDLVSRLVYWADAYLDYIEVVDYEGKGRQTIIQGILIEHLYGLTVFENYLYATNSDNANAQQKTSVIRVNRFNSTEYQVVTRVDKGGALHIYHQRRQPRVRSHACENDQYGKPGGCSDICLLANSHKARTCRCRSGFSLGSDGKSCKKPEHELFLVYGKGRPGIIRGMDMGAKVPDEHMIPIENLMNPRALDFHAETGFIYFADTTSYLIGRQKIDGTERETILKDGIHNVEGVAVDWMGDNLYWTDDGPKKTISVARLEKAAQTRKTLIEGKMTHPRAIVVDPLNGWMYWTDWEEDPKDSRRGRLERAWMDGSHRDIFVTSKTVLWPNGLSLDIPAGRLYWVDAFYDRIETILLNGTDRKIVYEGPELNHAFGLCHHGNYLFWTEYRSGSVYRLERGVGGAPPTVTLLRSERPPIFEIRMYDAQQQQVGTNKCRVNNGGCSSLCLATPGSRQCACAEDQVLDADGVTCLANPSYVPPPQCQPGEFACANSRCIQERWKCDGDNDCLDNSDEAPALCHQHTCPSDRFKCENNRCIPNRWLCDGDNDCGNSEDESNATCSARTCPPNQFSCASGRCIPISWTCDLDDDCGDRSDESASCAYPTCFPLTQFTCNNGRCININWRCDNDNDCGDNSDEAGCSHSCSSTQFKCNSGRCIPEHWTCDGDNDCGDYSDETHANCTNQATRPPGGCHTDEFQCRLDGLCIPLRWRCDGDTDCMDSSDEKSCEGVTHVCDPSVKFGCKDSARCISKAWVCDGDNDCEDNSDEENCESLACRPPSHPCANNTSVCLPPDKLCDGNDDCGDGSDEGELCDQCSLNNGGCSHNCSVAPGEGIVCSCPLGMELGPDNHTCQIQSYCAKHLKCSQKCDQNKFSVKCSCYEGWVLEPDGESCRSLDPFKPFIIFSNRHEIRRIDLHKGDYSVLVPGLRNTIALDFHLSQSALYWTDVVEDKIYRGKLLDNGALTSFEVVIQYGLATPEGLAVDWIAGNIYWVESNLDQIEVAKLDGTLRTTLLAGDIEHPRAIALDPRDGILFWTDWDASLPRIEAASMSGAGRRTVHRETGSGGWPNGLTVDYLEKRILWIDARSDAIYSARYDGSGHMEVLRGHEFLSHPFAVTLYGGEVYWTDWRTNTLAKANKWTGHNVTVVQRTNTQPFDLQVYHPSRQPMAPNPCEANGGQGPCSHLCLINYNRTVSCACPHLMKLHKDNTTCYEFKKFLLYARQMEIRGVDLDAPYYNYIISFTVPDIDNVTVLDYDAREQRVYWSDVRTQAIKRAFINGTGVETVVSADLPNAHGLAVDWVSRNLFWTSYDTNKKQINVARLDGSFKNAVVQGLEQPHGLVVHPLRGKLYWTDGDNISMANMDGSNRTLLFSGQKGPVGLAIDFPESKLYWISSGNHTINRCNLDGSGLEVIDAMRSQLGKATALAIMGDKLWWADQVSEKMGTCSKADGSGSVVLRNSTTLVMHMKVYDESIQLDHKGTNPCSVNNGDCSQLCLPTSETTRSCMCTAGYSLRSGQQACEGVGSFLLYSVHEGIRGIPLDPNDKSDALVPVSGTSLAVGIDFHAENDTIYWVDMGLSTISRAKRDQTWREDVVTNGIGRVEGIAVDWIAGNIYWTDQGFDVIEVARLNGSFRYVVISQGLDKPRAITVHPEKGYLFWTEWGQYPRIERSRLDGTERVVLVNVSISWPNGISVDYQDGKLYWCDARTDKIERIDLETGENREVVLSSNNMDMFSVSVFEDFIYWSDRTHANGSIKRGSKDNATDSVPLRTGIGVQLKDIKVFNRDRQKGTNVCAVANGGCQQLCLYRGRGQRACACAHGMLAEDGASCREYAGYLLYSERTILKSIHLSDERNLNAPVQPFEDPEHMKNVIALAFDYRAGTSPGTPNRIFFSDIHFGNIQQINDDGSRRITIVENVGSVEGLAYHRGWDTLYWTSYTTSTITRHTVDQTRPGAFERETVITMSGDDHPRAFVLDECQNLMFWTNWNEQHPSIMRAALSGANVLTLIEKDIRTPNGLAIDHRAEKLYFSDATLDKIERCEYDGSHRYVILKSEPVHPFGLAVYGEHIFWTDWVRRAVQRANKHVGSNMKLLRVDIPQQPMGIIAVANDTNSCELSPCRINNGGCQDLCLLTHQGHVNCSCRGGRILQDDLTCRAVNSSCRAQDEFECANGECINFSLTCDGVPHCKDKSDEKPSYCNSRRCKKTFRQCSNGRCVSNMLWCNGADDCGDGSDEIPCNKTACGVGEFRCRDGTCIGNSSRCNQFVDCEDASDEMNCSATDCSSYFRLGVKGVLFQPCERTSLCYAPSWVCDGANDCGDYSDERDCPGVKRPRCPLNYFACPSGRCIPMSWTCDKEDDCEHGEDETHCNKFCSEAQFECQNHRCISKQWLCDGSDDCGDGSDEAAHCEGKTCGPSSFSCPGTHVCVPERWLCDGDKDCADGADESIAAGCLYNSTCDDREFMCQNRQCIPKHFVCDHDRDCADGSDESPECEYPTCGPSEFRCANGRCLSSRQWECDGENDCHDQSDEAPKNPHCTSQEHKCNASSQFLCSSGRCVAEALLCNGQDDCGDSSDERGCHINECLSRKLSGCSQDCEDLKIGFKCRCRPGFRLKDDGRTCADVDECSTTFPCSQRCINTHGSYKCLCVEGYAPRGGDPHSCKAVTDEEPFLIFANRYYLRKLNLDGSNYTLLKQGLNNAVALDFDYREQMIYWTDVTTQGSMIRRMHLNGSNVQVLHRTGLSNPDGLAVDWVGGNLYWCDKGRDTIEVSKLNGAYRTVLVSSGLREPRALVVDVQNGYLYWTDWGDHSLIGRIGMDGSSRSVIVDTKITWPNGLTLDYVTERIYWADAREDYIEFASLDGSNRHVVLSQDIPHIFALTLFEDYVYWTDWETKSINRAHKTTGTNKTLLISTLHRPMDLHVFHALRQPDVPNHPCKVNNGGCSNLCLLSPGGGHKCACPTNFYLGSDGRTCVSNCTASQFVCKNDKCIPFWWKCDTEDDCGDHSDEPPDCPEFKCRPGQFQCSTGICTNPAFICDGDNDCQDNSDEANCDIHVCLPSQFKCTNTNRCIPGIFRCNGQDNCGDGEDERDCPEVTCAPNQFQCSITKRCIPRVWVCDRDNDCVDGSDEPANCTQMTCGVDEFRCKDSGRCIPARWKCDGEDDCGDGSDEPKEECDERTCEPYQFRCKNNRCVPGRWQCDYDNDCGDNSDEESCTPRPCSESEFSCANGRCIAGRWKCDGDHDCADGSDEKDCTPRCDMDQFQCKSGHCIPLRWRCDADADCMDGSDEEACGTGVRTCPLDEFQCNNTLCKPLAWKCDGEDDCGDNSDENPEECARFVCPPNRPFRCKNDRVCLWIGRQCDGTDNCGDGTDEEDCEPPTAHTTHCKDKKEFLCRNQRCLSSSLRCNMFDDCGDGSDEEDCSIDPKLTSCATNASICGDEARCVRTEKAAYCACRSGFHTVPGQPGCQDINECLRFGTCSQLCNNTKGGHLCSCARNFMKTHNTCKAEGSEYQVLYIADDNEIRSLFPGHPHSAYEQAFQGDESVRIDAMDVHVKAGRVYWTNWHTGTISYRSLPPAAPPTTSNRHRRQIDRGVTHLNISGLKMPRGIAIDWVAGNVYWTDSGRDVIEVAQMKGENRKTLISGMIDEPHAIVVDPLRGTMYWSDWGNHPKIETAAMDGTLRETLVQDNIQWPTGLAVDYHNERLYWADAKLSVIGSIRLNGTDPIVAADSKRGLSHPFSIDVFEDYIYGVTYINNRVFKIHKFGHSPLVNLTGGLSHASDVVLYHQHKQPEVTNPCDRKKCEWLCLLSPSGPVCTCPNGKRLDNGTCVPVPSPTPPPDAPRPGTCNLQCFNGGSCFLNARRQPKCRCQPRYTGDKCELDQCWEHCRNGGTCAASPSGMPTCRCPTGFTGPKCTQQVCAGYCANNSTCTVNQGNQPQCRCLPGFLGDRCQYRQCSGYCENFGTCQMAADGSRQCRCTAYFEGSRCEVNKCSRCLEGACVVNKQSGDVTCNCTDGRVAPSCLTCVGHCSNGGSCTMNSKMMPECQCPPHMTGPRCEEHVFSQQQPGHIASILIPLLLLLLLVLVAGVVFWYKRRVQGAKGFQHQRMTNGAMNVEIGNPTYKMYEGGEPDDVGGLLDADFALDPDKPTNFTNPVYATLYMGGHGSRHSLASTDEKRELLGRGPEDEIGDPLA", "lysine labeling ratio R10:1": 10.8},
      {"target": "DDX3X (lysine site: K264) (UniProt O00571)", "lysine labeling ratio R10:1": "1.78 (active)"},
      {"target": "UniProt Q8WXI7 (lysine site: K13384)", "lysine labeling ratio R10:1": 7.85},
      {"target": "ENG (lysine site: K513) (UniProt P17813)", "lysine labeling ratio R10:1": 4.09},
      {"target": "DSG2 (lysine site: K254) (UniProt Q14126)", "lysine labeling ratio R10:1": 8.19},
      {"target": "IGF2R (lysine site: K808) (UniProt P11717)", "lysine labeling ratio R10:1": 5.23},
      {"target": "UniProt P62491 (lysine site: K179)", "sequence (P62491 whole entry)": "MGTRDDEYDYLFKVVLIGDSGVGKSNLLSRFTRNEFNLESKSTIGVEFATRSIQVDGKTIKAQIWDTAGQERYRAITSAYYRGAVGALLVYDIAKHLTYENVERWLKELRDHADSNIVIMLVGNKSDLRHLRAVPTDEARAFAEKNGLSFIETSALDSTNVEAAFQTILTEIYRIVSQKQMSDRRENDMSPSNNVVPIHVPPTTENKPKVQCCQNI", "lysine labeling ratio R10:1": 2.31},
      {"target": "HSPG2 (lysine site: K1414) (UniProt P98160)", "lysine labeling ratio R10:1": "1.42 (active)"},
      {"target": "UniProt Q15149 (lysine site: K2255)", "lysine labeling ratio R10:1": 4.45},
      {"target": "PFN1 (lysine site: K70) (UniProt P07737)", "sequence (P07737 whole entry)": "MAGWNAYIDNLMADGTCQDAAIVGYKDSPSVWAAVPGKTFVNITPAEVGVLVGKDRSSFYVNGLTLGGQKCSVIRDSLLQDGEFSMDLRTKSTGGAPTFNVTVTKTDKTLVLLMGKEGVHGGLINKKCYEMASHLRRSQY", "lysine labeling ratio R10:1": 2.2},
      {"target": "UniProt Q12884 (lysine site: K334)", "lysine labeling ratio R10:1": 3.23},
      {"target": "UniProt Q16363 (lysine site: K518)", "lysine labeling ratio R10:1": 2.09},
      {"target": "SPTBN1 (lysine site: K1815) (UniProt Q01082)", "lysine labeling ratio R10:1": 2.56},
      {"target": "FLNA (lysine site: K1491) (UniProt P21333)", "lysine labeling ratio R10:1": 2.1}
    ]}
  ]
}
